# From PubChem BioAssay AID651598 (Sanford-Burnham Center for Chemical Genomics, 2012)
# Where “and” joins values, the source holds several entries; their conditions need not be identical. Equal entries are not always repeated.
# Biological target: Apelin receptor (Homo sapiens) (UniProt P35414)
# Experiment: apelin receptor (APJ) antagonists, SAR follow-up, counter-screen for CXCR6 antagonist project, cell-based, beta-arrestin, DiscoveRx, panel, CHO-K1 (AID 651598)
# Settings: CHO-K1 PathHunter beta-arrestin luminescence, antagonist mode; run 3, at 80 µM (top of the series)
# Sequence of Apelin receptor (Homo sapiens) (P35414 whole entry, looked up): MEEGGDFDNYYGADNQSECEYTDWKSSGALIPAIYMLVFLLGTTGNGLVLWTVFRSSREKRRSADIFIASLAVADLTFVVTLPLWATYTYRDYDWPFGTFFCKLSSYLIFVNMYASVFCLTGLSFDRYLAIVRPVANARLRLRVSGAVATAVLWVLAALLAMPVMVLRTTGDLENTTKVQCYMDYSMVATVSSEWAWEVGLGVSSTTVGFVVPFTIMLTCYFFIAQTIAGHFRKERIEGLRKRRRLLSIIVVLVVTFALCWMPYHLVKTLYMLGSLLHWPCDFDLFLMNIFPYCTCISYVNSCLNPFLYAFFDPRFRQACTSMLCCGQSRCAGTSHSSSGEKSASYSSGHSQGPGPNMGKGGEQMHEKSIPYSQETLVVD
row,Compound,inhibition
1,COc1cc(C(=O)NC2CC3CCCC(C2)N3CC(=O)Nc2ccccc2)cc(OC)c1OC (stereo not drawn),-24.7% and 10.7% and 13.8%
2,COc1cc(C(=O)NC2CC3CCC(C2)N3CC(=O)Nc2ccccc2)cc(OC)c1OC (stereo not drawn),2.29% and 12.1%
3,COc1cc(C(=O)NC2CCN(CC(=O)Nc3ccccc3)CC2)cc(OC)c1OC,19.7%
